In PubChem BioAssay AID488890 (Southern Research Specialized Biocontainment Screening …, 2010):
The whole screen tested about 320,000 compounds, of which about 1,300 (0.41%) were called active. Inconclusive results (about 3%) are left out. How the calls were made is not given here. Only a sample is shown. Entries with a potency or affinity are not part of this list.

experiment: growth inhibition of non-replicating M. tuberculosis (AID 488890); details: Mycobacterium tuberculosis non-replicating, at 25 µM, stronger effect = higher value;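 further: plate controls were DMSO cells for no effect and high antibiotic wells for full effect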

SMILES	inhibition [%]
CSc1nc2n(n1)C(C)C1=C(CCCC1=O)N2 (centres undefined)	-15.3
CC(=O)Nc1ccc(NC(=O)c2ccc(S(=O)(=O)N(C)c3ccccc3)cc2)cc1	-4.01
COc1ccc(C(=O)OCc2c(-c3ccccc3)ncc3ccccc23)cc1	14.9
Cc1cccc(C(=O)NCCC(=O)Nc2ccc(C#N)cc2)c1	-25.3
Cc1cccc2nc(CSc3ccccc3C(=O)O)cn12	24.4
Cc1cc(C)cc(NC(=O)C2CCCN(c3ncccn3)C2)c1 (centres undefined)	0.57
c1cc(-c2cc3cc4c(cc3cn2)OCO4)cs1	53.8
O=S(=O)(CCN1CCN(c2ccccn2)CC1)c1ccc(F)cc1	3.07
O=S(=O)(c1cc(Cl)ccc1Cl)N1CCN(c2ccccn2)CC1	6.68
CC(=O)Cn1c2ccccc2n2nc(CCC(=O)O)c(=O)nc12	-25.9
CC1CCN(C(=O)c2cc3ccccc3cc2O)CC1	62
O=C(c1cc2ccccc2cc1O)N1CCCC1	5.6
O=C(OCC(=O)N1CCCC1)c1ccccc1O	71.7
Cc1cccc(C(=O)OCC(=O)N2CCCCCC2)c1	12
O=C(COc1ccc(Cl)cc1)OCC(=O)N1CCCCCC1	70.8
CC1CCN(C(=O)COC(=O)c2cc3ccccc3oc2=O)CC1	11.8
O=C(OCC(=O)N1CCN(C(=O)COC(=O)c2ccc(O)cc2O)CC1)c1ccc(O)cc1O	-2.13
NC(=O)C1CCN(C(=O)COc2ccc(Nc3ccccc3)cc2)CC1	24.7
O=[N+]([O-])c1cccc(-c2csc(N/N=C/c3cccc(O)c3)n2)c1	4.67
COc1ccc(C(OC(=O)c2ccco2)C(=O)NC2CCCC2)cc1 (centres undefined)	-11.4
CCc1ccc(C(=O)NCc2cnn(C)c2)s1	6.54
Cc1ccc(SCC(=O)O/N=C(\N)c2cccnc2)cc1	67.7
O=C(/C=C/Nc1ccc(Oc2ccccc2Cl)cc1)c1ccco1	61.8

SMILES	inhibition [%]
Cc1cccc(-n2ccnc2SCC(=O)Nc2nccs2)c1	15.5
O=C(NCc1nc2ccccc2[nH]1)c1ccc([N+](=O)[O-])cc1	4.71
O=C(Cc1nc2ccccc2[nH]1)c1ccc([N+](=O)[O-])cc1	6.15
Cc1cc(C(=O)CN2C(=O)C(=O)N(Cc3ccco3)C2=O)c(C)n1CCc1ccccc1	54.3
Cc1cccc(NC(=O)COc2ccc3oc4c(c3c2)CCCC4)n1	75.9
Cc1ccnc(NC(=O)COc2ccc3oc4c(c3c2)CCCC4)c1	76.9
COc1ccc(CNC(=O)Nc2ccc([N+](=O)[O-])cc2)cc1	-6.85
O=C(NCCCn1ccnc1)c1ccc(Cl)c(S(=O)(=O)N2CCOCC2)c1	2.9
C/C(CC(=O)Nc1cccnc1)=N\NC(=O)C(=O)Nc1cccc(C)c1	6.84
CCOCCn1ccc2c(OCC(=O)Nc3ccccc3F)cccc2c1=O	4.93
O=C(NCCOc1ccccc1)c1cc(C(=O)NCCOc2ccccc2)cc([N+](=O)[O-])c1	-6.28
COc1cccc(OCCNC(=O)c2cccc(OC)c2)c1	7.64
COc1cccc(OCCNC(=O)c2ccc(C)cc2)c1	37.6
Cc1ccc(OCCNC(=O)c2cccc(C)c2)cc1	49.8
CCCN(C(=O)c1ccco1)c1nnc(-c2ccccc2C)s1	72.7
COc1cc(C(=O)N[C@H](C(=O)NC2CCCCCC2)C(C)C)cc(OC)c1OC	2.31
O=C(COC(=O)c1cc(Br)ccc1O)Nc1ccc2c(c1)OCCO2	76.5
Cc1ccc(C(=O)OCC(=O)Nc2ccc3c(c2)OCO3)c(O)c1	-15.4
O=C(COC(=O)c1cccnc1Cl)c1ccc2c(c1)OCCO2	5.13
O=C(COC(=O)c1cc(Cl)ccc1O)Nc1ccc2c(c1)OCCO2	71.7
CC1=C(C(=O)OCc2ccccc2)C(c2ccc([N+](=O)[O-])cc2)NC(=O)N1 (centres undefined)	8.66
Cc1ccc(-n2cc3c(=O)n(C)c(=O)n(C)c3c2)cc1C	13.7
COc1cc2[nH]c(=S)nc(NCc3cccs3)c2cc1OC	-37

SMILES	inhibition [%]
COC(=O)c1ccc(NC(=O)NS(=O)(=O)c2ccc(C)cc2)cc1	16.8
CCOC(=O)c1ccc(S(=O)(=O)NNS(=O)(=O)c2ccc(C)cc2)cc1	3.23
CCOC(=O)c1ccc(NC(=O)CCC(=O)OC)cc1	3.53
CCOC(=O)CC(=O)Nc1ccc(C)cc1	60.5
COC(=O)C(C)NC(=O)c1ccc(C(C)(C)C)cc1 (centres undefined)	-13.9
Cc1oc(-c2ccccc2F)nc1CS(=O)(=O)CC(=O)NCCCc1ccccc1	-19.5
Cc1ccc(C(C)NC(=O)c2ccco2)cc1 (centres undefined)	71.4
CCC(=O)C1CCCN(C(=O)CCc2nnc(-c3ccc4c(c3)OCO4)o2)C1 (centres undefined)	-3.37
Oc1ccccc1N=N/C(=N/Nc1ccccc1O)c1ccccc1	22.9
O=C(O)c1ccccc1N=N/C(=N/Nc1cc(S(=O)(=O)O)ccc1O)c1ccccc1	-12.5
CC(=O)OC(C(=O)NC1CCCCC1)c1ccncc1 (centres undefined)	-2.68
CSC1=NSC2=NC(=O)/C(=C/c3coc4ccccc4c3=O)C(=N)N12	-10.1
CSC1=NSC2=NC(=O)/C(=C\c3coc4ccccc4c3=O)C(=N)N12	-4.28
CCOc1ccc(Nc2ccc(N3C(=O)CCC3=O)cc2[N+](=O)[O-])cc1	7.14
Cc1sc(NC(=O)c2cccc(N3C(=O)CCC3=O)c2)nc1-c1ccccc1	-5.52
CCN(CC)S(=O)(=O)c1cccc(-c2nnc(SCC(=O)NC)n2N)c1	-7.59
Cc1ccc(NC(=O)COC(=O)CCC(=O)c2cccs2)cc1C	59.8
Cc1ccc(N/C=C/C(=O)c2cccs2)cc1C	35.6
Cc1ccc(NC(=O)COC(=O)CCC(=O)c2cccs2)cc1	69
COc1cc(NC(=O)C/C(C)=N/NC(=O)c2ccccn2)c(OC)cc1Cl	69.5
COc1ccc(NC(=O)CCC(=O)c2cccs2)c(OC)c1	-6.26
Cc1ccc(NC(=O)CCC(=O)c2cccs2)cc1	8.3
COc1cc(NC(=O)C/C(C)=N/NC(=O)c2cccc(O)c2)c(OC)cc1Cl	45.4

SMILES	inhibition [%]
COc1ccc(NC(=O)CCC(=O)c2cccs2)cc1Cl	1.43
O=C(CSc1n[nH]c(-c2ccc(S(=O)(=O)NC3CCCCC3)cc2)n1)N1CCCC1	12.1
O=C(CCc1nc2ccccc2c(=O)[nH]1)NCCN1C(=O)S/C(=C\c2ccccc2Cl)C1=O	7.97
O=c1c2ccccc2n(Cc2cccc(F)c2)c(=O)n1C1CCCC1	7.83
CC(C)C[C@@H](CN(N=O)[C@@H](Cc1ccccc1)CN(C)N=O)N(CCc1ccccc1)N=O	1.78
CCOc1ccc(N2C(=O)CC(NC3CCCCNC3=O)C2=O)cc1 (centres undefined)	61.4
Cc1ccccc1NC(=O)Nc1ccccn1	1.67
COc1ccc(-c2cc(C(F)(F)F)nc(-n3ccnc3C)n2)cc1	31
O=C(COC(=O)CNS(=O)(=O)c1ccc(Br)cc1Cl)NC1CC1	-8.59
Cc1ccc(NC(=O)CCC(=O)c2cccs2)cc1F	14.5
O=C(CCC(=O)c1cccs1)NCc1ccc(Cl)cc1	3.45
O=C(Nc1ccc(Cl)cc1)c1cccs1	76.6
Cc1ccc(NC(=O)Cc2cccs2)cc1Cl	13.4
O=c1c2ccccc2ncn1CCCSc1ccc(Cl)cc1	72.5
O=C(c1ccccc1CCc1ccccc1)N1CCCC1	7.78
CCC(=O)Nc1ccc(Br)cn1	8.41
CCCCC(=O)Nc1ccc(Br)cn1	6.83
CCN(C(=O)COC(=O)c1cc([N+](=O)[O-])ccc1N1CCOCC1)C1CCS(=O)(=O)C1 (centres undefined)	-18.3
CC1CCc2c(nc3nc[nH]n3c2=O)C1 (centres undefined)	14.7
Cc1nc2nc3c(c(=O)n2[nH]1)CCC3	-0.78
Cc1cccc(NC(=S)NCC(c2cccnc2)N2CCOCC2)c1C (centres undefined)	-1.94
CCOc1ccc(N2C(=O)CC(N(CCc3ccc(OC)c(OC)c3)C(=O)/C=C/C(=O)O)C2=O)cc1 (centres undefined)	16.4
COc1cc(/C=C2/SC(=O)NC2=O)ccc1OC(=O)c1ccco1	-7.07

SMILES	inhibition [%]
CCOC(=O)COc1ccc(/C=C2/C(=O)NN(c3ccc(F)cc3)C2=O)cc1OC	79.2
COc1cc(/C=C2/SC(=S)N(C)C2=O)ccc1OC(=O)c1ccco1	31.5
COc1ccc(/C=C2/C(=O)N(c3ccccc3)N=C2C)cc1OC	1.07
COC(=O)c1ccc(N2NC(=O)/C(=C/c3ccc(OC)c(OC)c3)C2=O)cc1	14.3
COc1cc(/C=C2/C(=O)NN(c3cccc(C)c3)C2=O)cc([N+](=O)[O-])c1O	10.2
COc1cc(/C=C2/C(=O)NN(c3ccc(Cl)cc3)C2=O)cc(OC)c1O	21.1
COc1ccc(/C=C2/C(=O)N(c3ccccc3)N=C2C)cc1Br	1.11
CC1CCCN(CCCNC(=O)c2ccc(CS(=O)(=O)c3c(Cl)cccc3Cl)o2)C1 (centres undefined)	0.97
C/C(=N\NC(=O)c1ccccc1NC(=O)c1ccc(Cl)cc1)c1ccncc1	14.5
Cn1nc(C(=O)N2CCN(S(=O)(=O)/C=C/c3ccccc3)CC2)c2ccccc2c1=O	1.67
CCC1C2Cn3c(nc4ccccc43)C1N(C)O2 (centres undefined)	-9.29
CC1(C)CC(=O)C(C=NCCN2CCN(C(=O)CCl)CC2)=C(O)C1	28.9
CCOC(=O)c1sc(C)c(C(=O)NCCCN2CCOCC2)c1N	-1.46
COc1cc(CC(=O)OCC(=O)Nc2ccc(Cl)c(S(=O)(=O)N(C)C)c2)cc(OC)c1OC	16.7
Cc1ncc(CO)c(CNc2ccc(Oc3ccccc3)cc2)c1O	41.9
CCC1CCc2sc(C(=O)NCc3ccccn3)cc2C1 (centres undefined)	75.2
CC1CCc2sc(C(=O)NNC(=O)c3ccncc3)cc2C1 (centres undefined)	71.2
CCC1CCc2sc(C(=O)NNC(=S)NCC3CCCO3)cc2C1 (centres undefined)	23.3
O=C(NCC1CCCO1)c1cc2c(s1)CCCC2 (centres undefined)	5.26
CCOc1ccc(NC(=O)CCC(=O)NNC(=O)COc2ccc(C)cc2)cc1	-22.8
CCOC(=O)c1c(C)[nH]c(C)c1C(=O)CSc1nncs1	-5.38
Cc1[nH]ccc(=O)c1OCC(=O)O	-4.62
